Data on 41 compounds can be found in PubChem BioAssay AID434970 (Sanford-Burnham Center for Chemical Genomics, 2010).

The campaign covered roughly 11,000 compounds. About 310 (2.8%) were called active. Rule as the data show it: active = activity change below about -85%; inactive = the rest. The list comes from a sample in which actives are over-represented; it also holds similar structures and randomly drawn compounds.

The test system of this experiment is intestinal alkaline phosphatase [Mus musculus]. The experiment in a line: mouse intestinal phosphatase enzyme activation – biochemical, luminescence, single concentration, confirmation (AID 434970). Conditions: purified mouse IAP, CDP-Star luminescence, 30 min, at 10 µM; activation factor: measured here: IAP activation factor, stronger effect = higher value; activity change, negative = activation: stronger effect = lower value.
As for `COc1ccc(CNC(=O)Nc2cccc(C(F)(F)F)c2)cc1OC`, the activation factor turned out to be 2.21 and the activity change, negative = activation was -121% (active).

For the compound `COc1ccc(C2CC(c3ccc(C(F)(F)F)cc3)=NN2c2ccc(S(N)(=O)=O)cc2)cc1` (configuration not stated), the activation factor worked out at 1.37 and the activity change, negative = activation was -36.7% (inactive).

Regarding `O=C(NCc1ccccc1)NC1CC2CCC(C1)N2Cc1ccco1` (configuration not stated), the activation factor was found to be 1.08 and the activity change, negative = activation is -7.85% (inactive).

Regarding `Cc1nn(C/C(C#N)=N\O)c(C)[n+]1N`, the activation factor turned out to be 0.961 and the activity change, negative = activation is 3.9% (inactive).

`O=C(CCS(=O)(=O)c1cccc2nonc12)NC1CCCCCC1`: the activation factor amounted to 1.11 and the activity change, negative = activation is -10.6% (inactive).

Regarding `S=C(NCc1cccc(Cl)c1)NC1CCCCC1`, the activation factor came out at 1.14 and the activity change, negative = activation is -14.3% (inactive).

In the case of `O=C(Nc1ccc(S(=O)(=O)N2CCOCC2)cc1)C1CCCCC1`, the activation factor came out at 0.984 and the activity change, negative = activation was 1.6% (inactive).

In the case of `c1ccc(-c2cc3c(NCC4COc5ccccc5O4)ncnc3s2)cc1` (configuration not stated), the activation factor was found to be 1.97 and the activity change, negative = activation was -97.1% (active).

Regarding `COc1cc(-c2nnc(COC(=O)CSc3cc(C)c4ccccc4n3)o2)cc(OC)c1OC`, the activation factor was 0.99 and the activity change, negative = activation is 0.95% (inactive).

For `COc1cc(NC(=O)c2ccc(F)cc2)c(OC)cc1Cl`, the activation factor stood at 0.929 and the activity change, negative = activation was 7.05% (inactive).

As for `CCCOc1ccc(C(=O)NCCO)cc1`, the activation factor amounted to 1.01 and the activity change, negative = activation was -1.1% (inactive).

On to `CC(C)NC(=O)N(C)C[C@H]1Oc2ccc(NC(=O)Nc3ccc(C(F)(F)F)cc3)cc2C(=O)N([C@H](C)CO)C[C@@H]1C`, for which the activation factor is 1.96 and the activity change, negative = activation was -96.3% (inactive).

On to `CCn1cc(CN2CCC(C(=O)Nc3cccc(-c4cccc(Cl)c4)c3)CC2)cn1`, for which the activation factor amounted to 4.29 and the activity change, negative = activation was -329% (active).

For `CCC(NC(=S)NCc1ccc(F)cc1)c1ccc(C(C)C)cc1` (configuration not stated), the activation factor is 1.39 and the activity change, negative = activation is -38.5% (inactive).

As to `COc1cccc(NC2=NC3(CCCCC3)N=C(N)N2)c1`, the activation factor was 1.5 and the activity change, negative = activation is -50.5% (inactive).

As for `COc1ccc(C2C(C(=O)Nc3ccccc3)=C(C)N=C3SCC(=O)N32)cc1` (configuration not stated), the activation factor came to 0.843 and the activity change, negative = activation was 15.7% (inactive).

As to `O=C(CCCOc1ccccc1)Nc1nncs1`, the activation factor turned out to be 1.02 and the activity change, negative = activation was -1.6% (inactive).

As for `COc1ccc(C2NCCO2)cc1OC` (configuration not stated), the activation factor worked out at 0.954 and the activity change, negative = activation is 4.65% (inactive).

In the case of `C#CCOCCOCCOCCNc1nc(N2CCN(C(=O)CCCCCCCCCCNC(=O)[C@H](CCCCN)n3cc(CCO)nn3)CC2)nc(N2CCN(C(=O)CCCCCCCCCCNC(=O)[C@H](CCCN=C(N)N)n3cc(C[C@@H](C)CC)nn3)CC2)n1`, the activation factor amounted to 3.04 and the activity change, negative = activation was -204% (active).

For `CC1CCCC(NC(=S)Nc2ccc(SC(F)F)cc2)C1C` (configuration not stated), the activation factor amounted to 2.09 and the activity change, negative = activation is -109% (active).

`COCCC(=O)N(Cc1ccc2c(c1)OCO2)C(C(=O)NC1CCCCC1)c1ccncc1` (configuration not stated): the activation factor came out at 0.912 and the activity change, negative = activation is 8.8% (inactive).

Turning to `CSc1cccc(NC(=O)Nc2nc3c(C)cccc3s2)c1`, the activation factor is 1.45 and the activity change, negative = activation was -45% (inactive).

Regarding `C[C@H](CO)N1C[C@H](C)[C@@H](CN(C)C(=O)Nc2ccccc2)Oc2ccc(NC(=O)NC3CCCCC3)cc2C1=O`, the activation factor stood at 1.47 and the activity change, negative = activation is -46.7% (inactive).

With `CCN(CC)S(=O)(=O)c1ccc(NC(=O)Nc2cccc(C(F)(F)F)c2)cc1`, the activation factor amounted to 2.03 and the activity change, negative = activation was -103% (active).

As to `Fc1ccc(CNC(=S)Nc2cccc(C(F)(F)F)c2)cc1`, the activation factor came out at 1.28 and the activity change, negative = activation is -27.5% (inactive).

For the compound `Cc1ccc(-c2cc(-c3ccccc3)c3c(N)c(S(C)(=O)=O)sc3n2)cc1`, the activation factor turned out to be 0.966 and the activity change, negative = activation is 3.45% (inactive).

`COc1ccc(-n2ncc3c(=O)n(CC(=O)N4c5ccccc5CC4C)cnc32)cc1` (configuration not stated): the activation factor is 1 and the activity change, negative = activation is -0.2% (inactive).

On to `COc1ccccc1NS(=O)(=O)c1cccc(NC(=O)Nc2ccc(Cl)cc2)c1`, for which the activation factor came out at 1.92 and the activity change, negative = activation was -92.2% (active).

As for `Cc1cccc(NC(=O)NCC2CCN(c3ccc(S(=O)(=O)N4CCOCC4)cc3)CC2)c1`, the activation factor stood at 2.56 and the activity change, negative = activation is -156% (active).

Turning to `CN1CC2([N+](=O)[O-])CC=C(Oc3ccccc3)C([N+](=O)[O-])(C1)C2` (configuration not stated), the activation factor turned out to be 0.919 and the activity change, negative = activation is 8.05% (inactive).

Consider `O=C(Cn1nnc(-c2ccc(Cl)cc2)n1)NC1CC2CCC1C2` (configuration not stated), for which the activation factor is 1.15 and the activity change, negative = activation was -15.3% (inactive).

Turning to `C=CCONC(=O)Cc1ccccc1`, the activation factor turned out to be 1.1 and the activity change, negative = activation is -9.55% (inactive).

For `CCCN1CCN(C(=O)c2cn(CC(C)C)c(=O)c3cc(OC)c(OC)cc23)CC1`, the activation factor was 1.04 and the activity change, negative = activation is -4.4% (inactive).

On to `CCCn1c(Cc2ccccc2)nnc1SCC(=O)N1CCOCC1`, for which the activation factor was 0.955 and the activity change, negative = activation was 4.5% (inactive).

Turning to `CN1CC(COCc2ccccc2)Oc2ccccc2S1(=O)=O` (configuration not stated), the activation factor was determined as 1.04 and the activity change, negative = activation is -4.4% (inactive).

For the compound `CC(C)=CCC/C(C)=C/CNC(=O)C[C@H]1C[C@H](C(=O)N(C(C)C)C(C)C)[C@@]2(C)c3[nH]c4ccc(Cl)cc4c3CCN2C1=O`, the activation factor turned out to be 1.25 and the activity change, negative = activation is -25.1% (inactive).

As to `O=C1CCCCCN1Cc1nnc(SCc2nc3ccccc3s2)n1-c1ccccn1`, the activation factor is 0.923 and the activity change, negative = activation was 7.7% (inactive).

In the case of `CCCN=C1N(CC)C[C@@H]2[C@@H]3C(=O)N(Cc4ccccc4)C(=O)[C@@H]3[C@](Cc3ccccc3)(C(=O)OC)N12`, the activation factor amounted to 1.07 and the activity change, negative = activation is -7.35% (inactive).

For the compound `O=C(NC1CCCCCCC1)c1cnccn1`, the activation factor is 0.972 and the activity change, negative = activation was 2.85% (inactive).

As to `C#CCOCCOCCOCCNc1nc(N2CCN(C(=O)CCCCCCCCCCNC(=O)Cn3cc(C[C@@H](C)O)nn3)CC2)nc(N2CCN(C(=O)CCCCCCCCCCNC(=O)[C@H](CCCCN)n3cc(C[C@@H](C)CC)nn3)CC2)n1`, the activation factor is 2.76 and the activity change, negative = activation was -176% (active).

As to `Cc1ccc(SCC(=O)Nc2ccc(N3CCN(C)CC3)c(F)c2)c(C)c1`, the activation factor came to 1.13 and the activity change, negative = activation is -13% (inactive).
